# The source made the active and inactive calls. The call rests on the fitted dose curve.
# Biological target: Thyrotropin-releasing hormone receptor (Homo sapiens) (UniProt P34981)
# Assay: qHTS assay to identify small molecule agonists of the thyrotropin-releasing hormone receptor (TRHR) signaling pathway (AID 1346891);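 further: HEK293 cells expressing TRHR with calcium dye readout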
# Conditions: TRHR-HEK293 calcium fluorescence, agonist mode; series mostly up to 57.6 µM
# From the text: National Center for Advancing Translational Sciences [NCATS] NIH Chemical Genomics Center [NCGC] U.S. Environmental Protection Agency [EPA] National Institutes of Environmental Health Sciences [NIEHS] National Toxicology Program [NTP] Assay overview: Thyrotropin-releasing hormone (TRH) receptor (TRHR) is a G-protein-coupled receptor which binds the tripeptide thyrotropin releasing hormone. TRHR is found in the brain and, when bound by TRH, acts (through phospholipase C) to increase intracellular inositol trisphosphate. It plays a crucial role in the anterior pituitary where it controls the synthesis and secretion of thyroid stimulating hormone and prolactin. The TRHR-Hek293 assay is a cell-based assay, and it has the potential to screen G protein-coupled receptors. A compound/drug can either activate (agonist) or suppress (antagonist) GPCRs that can be monitored by levels of intracellular calcium. Using this assay, the Tox21 10K compound library was screened to identify potential TRHR agonists.
# Assay Protocol Summary: The TRHR-Hek293 cells were dispensed at 1500cells/4uL/well in 1536-well black-clear bottom plates using a Multidrop dispenser. After the assay plates were incubated at a 37 C/5% CO2 incubator for 18 hours, 4 uL of Dye-Loading Solution was added to each well. The plates were incubated at 37 C for 2 hours. For agonist mode, 23 nL of compounds dissolved in DMSO, positive controls or DMSO only was transferred to the assay plate by a pin tool. The fluorescence intensity in the plates was measured using FDSS 7000EX kinetic plate reader for 3 min at 1 sec intervals. Each test compound was measured at 15 concentrations and in triplicates.
# Chain of Thyrotropin-releasing hormone receptor (Homo sapiens) (P34981 whole entry, looked up): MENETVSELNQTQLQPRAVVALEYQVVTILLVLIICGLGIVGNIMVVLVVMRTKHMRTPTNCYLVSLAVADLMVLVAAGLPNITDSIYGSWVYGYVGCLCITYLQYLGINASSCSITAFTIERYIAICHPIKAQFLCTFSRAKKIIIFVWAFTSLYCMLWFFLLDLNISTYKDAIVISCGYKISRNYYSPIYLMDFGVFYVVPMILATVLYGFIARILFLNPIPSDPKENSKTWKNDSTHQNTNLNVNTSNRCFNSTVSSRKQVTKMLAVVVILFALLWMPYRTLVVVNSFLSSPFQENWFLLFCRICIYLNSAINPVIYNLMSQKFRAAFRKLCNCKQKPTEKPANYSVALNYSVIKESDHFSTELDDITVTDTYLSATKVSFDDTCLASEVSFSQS
row,SMILES,outcome
1,C=C(C)CNCC,inactive
2,CCO[Si](CCC#N)(OCC)OCC,inactive
3,CN(C)c1ccc(Cc2ccc(N(C)C)cc2)cc1,inactive
4,CCNC(=S)NCC,inactive
5,CC1(C)S[C@@H]2[C@H](NC(=O)COc3ccccc3)C(=O)N2[C@H]1C(=O)O,inactive
6,CCCCCCCCCCN,inactive
7,Cc1ccc(C(C)C)c(O)c1,inactive
8,C[C@]12CCC(=O)C=C1CC[C@@H]1[C@@H]2[C@@H](O)C[C@@]2(C)[C@H]1CC[C@]2(O)C(=O)CO,inactive
9,C=CC(=O)OCCC(=O)O,inactive
10,CCOC(=O)c1ccc(N)cc1,inactive
11,c1ccc(Oc2ccccc2)cc1,inactive
12,CC(C)CCCCCCCOC(=O)CCCCC(=O)OCCCCCCCC(C)C,inactive
13,CCCCCCCCCCO,inactive
14,COc1cc(OC)c(C(=O)CCCN2CCCC2)c(OC)c1,inactive
15,CCCCOC(=O)c1ccc(N)cc1,inactive
16,Clc1ccccn1,inactive
17,CCCCCCCCCCCCCCCCO,inactive
18,CC(=O)CCC=C(C)C,inactive
19,OCc1cccc(Oc2ccccc2)c1,inactive
20,O=C(O)c1ccc(S(=O)(=O)N(Cl)Cl)cc1,inactive

row,SMILES,outcome
1,CNC(=O)Oc1ccc2c(c1)[C@]1(C)CCN(C)[C@@H]1N2C,inactive
2,CN1C(=O)CC[C@H]1c1cccnc1,inactive
3,O=C(O)CCCCCCCCC(=O)O,inactive
4,CCCCCCCCCCCC(=O)OC,inactive
5,CSc1ccc(Cl)cc1,inactive
6,CCCCCCCO,inactive
7,CC1(C)NC(=O)NC1=O,inactive
8,COc1ccc(CCC(C)=O)cc1,inactive
9,COc1ccc(OC)cc1,inactive
10,O=C(O)/C=C/C(=O)O,inactive
11,CC(=O)CC(C)(C)O,inactive
12,CCCCCCC=O,inactive
13,N#Cc1ccccc1,inactive
14,O=S(=O)(O)c1ccc(N=Nc2c(O)ccc3cc(S(=O)(=O)O)ccc23)cc1,inactive
15,CN(C)c1ccc(O)c2c1C[C@H]1C[C@H]3[C@H](N(C)C)C(=O)C(C(N)=O)=C(O)[C@@]3(O)C(=O)C1=C2O,inactive
16,NC(=S)NNC(N)=S,inactive
17,COCCOC(=O)c1ccccc1C(=O)OCCOC,inactive
18,CCCCCCCCCCCCCCCC(=O)OC(C)C,inactive
19,O=C1CCCC1,inactive
20,COc1ccc(C)cc1N,inactive

# From PubChem BioAssay (Tox21)
